Read-out in test [1]: TIMP metallopeptidase inhibitor 1 (TIMP1), TIMP1 (gene 7076)
Briefly: BSK_hDFCGF_TIMP1: BioMAP Diversity Plus: hDFCGF Assay for TIMP metallopeptidase inhibitor 1 (TIMP1) Biomarker Activity (AID 2283062). Conditions: primary human foreskin fibroblasts; actives raise or lower the signal. The essentials:
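Bidirectional curve fitting against DMSO baseline yielded this endpoint, based on ELISA detection of TIMP-1 in primary human foreskin fibroblasts exposed to compound for 24 h.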

Read-out in test [2]: Monokine induced gamma interferon (MIG), CXCL9 (gene 4283)
Briefly: BSK_hDFCGF_MIG: BioMAP Diversity Plus: hDFCGF Assay for Monokine induced gamma interferon (MIG) Biomarker Activity (AID 2283063). Conditions: primary human foreskin fibroblasts; actives raise or lower the signal. The essentials:
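Endpoint derived by bidirectional fitting relative to DMSO; MIG quantified via ELISA in primary human foreskin fibroblasts harvested 24 h after dosing.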

Read-out in test [3]: Matrix Metallopeptidase 1 (MMP1), MMP1 (gene 4312)
Briefly: BSK_hDFCGF_MMP1: BioMAP Diversity Plus: hDFCGF Assay for Matrix Metallopeptidase 1 (MMP1) Biomarker Activity (AID 2283064). Conditions: primary human foreskin fibroblasts; actives raise or lower the signal. The essentials: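 MMP1 levels quantified by ELISA 24 h after dosing human dermal fibroblast cultures, with parallel SRB total-protein staining for overt cytotoxicity. Data fitted in both directions against DMSO baseline.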

Read-out in test [4]: Vascular cell adhesion molecule 1 (VCAM1), VCAM1 (gene 7412)
The test is described as follows: BSK_hDFCGF_VCAM1: BioMAP Diversity Plus: hDFCGF Assay for Vascular cell adhesion molecule 1 (VCAM1) Biomarker Activity (AID 2283065).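 For AC50: VCAM-1 protein level quantified by ELISA after 24 h chemical exposure.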 Conditions: primary human foreskin fibroblasts; actives raise or lower the signal. The essentials: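 Measured after 24 h chemical treatment of primary human skin fibroblasts, VCAM-1 was detected by ELISA and concentration-response analysed in both directions versus DMSO vehicle.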

Read-out in test [5]: Plasminogen activator inhibitor-1 (PAI1), SERPINE1 (gene 5054)
Briefly: BSK_hDFCGF_PAI1: BioMAP Diversity Plus: hDFCGF Assay for Plasminogen activator inhibitor-1 (PAI1) Biomarker Activity (AID 2283066). The note with it: primary human foreskin fibroblasts; actives raise or lower the signal. The essentials: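 Human skin fibroblast cultures receive chemical for 24 h before PAI-1 is measured by ELISA; signal changes are fitted bidirectionally against DMSO-treated wells.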

Read-out in test [6]: Intercellular Adhesion Molecule 1 (ICAM1), ICAM1 (gene 3383)
Briefly: BSK_KF3CT_ICAM1: BioMAP Diversity Plus: KF3CT Assay for Intercellular Adhesion Molecule 1 (ICAM1) Biomarker Activity (AID 2283067). The note with it: primary human keratinocytes with fibroblasts; actives raise or lower the signal. The essentials: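 Bidirectional curve fitting against a DMSO baseline was applied to ICAM-1 ELISA signal from primary human skin co-cultures harvested 24 h after treatment, with SRB staining of parallel wells for overt cytotoxicity.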

Read-out in test [7]: Interferon-gamma inducible Protein 10 (IP10), CXCL10 (gene 3627)
The test is described as follows: BSK_KF3CT_IP10: BioMAP Diversity Plus: KF3CT Assay for Interferon-gamma inducible Protein 10 (IP10) Biomarker Activity (AID 2283068). The note with it: primary human keratinocytes with fibroblasts; actives raise or lower the signal. The essentials:
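Signal is secreted/surface IP-10 by ELISA in a human primary skin co-culture of keratinocytes and foreskin fibroblasts, taken 24 h post-dosing; DMSO served as negative control.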

Test [8] is described as follows: BSK_KF3CT_SRB: Viability Assessment in the BioMAP Diversity Plus: KF3CT Assay (AID 2283069).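 Note: total protein by sulforhodamine B staining as a cytotoxicity measure; read 24 h after compound addition.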 The note with it: primary human keratinocytes with fibroblasts. The essentials: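 Cytotoxicity was gauged by SRB staining (0.1% SRB, 10% TCA fixation, 560 nm) of parallel cultures at 24 h. The cells were primary human skin keratinocytes co-cultured with fibroblasts, and activity was fitted in both directions against DMSO.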

Read-out in test [9]: Interleukin-1 alpha (IL1a), IL1A (gene 3552)
Briefly: BSK_KF3CT_IL1a: BioMAP Diversity Plus: KF3CT Assay for Interleukin-1 alpha (IL1a) Biomarker Activity (AID 2283070). Conditions: primary human keratinocytes with fibroblasts; actives raise or lower the signal. The essentials:
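IL-1a was detected by ELISA 24 h after chemical treatment of a co-culture of human skin keratinocytes and foreskin fibroblasts. Gain or loss of signal was fitted against the DMSO baseline.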

Read-out in test [10]: TIMP metallopeptidase inhibitor 2 (TIMP2), TIMP2 (gene 7077)
The test is described as follows: BSK_KF3CT_TIMP2: BioMAP Diversity Plus: KF3CT Assay for TIMP metallopeptidase inhibitor 2 (TIMP2) Biomarker Activity (AID 2283071). The note with it: primary human keratinocytes with fibroblasts; actives raise or lower the signal. A digest of the protocol: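 Measurements come from ELISA detection of TIMP-2 at 24 hours in a dosed human keratinocyte and foreskin fibroblast co-culture. DMSO serves as negative control and baseline.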

Read-out in test [11]: Transforming growth factor beta 1 (TGFb1), TGFB1 (gene 7040)
Briefly: BSK_KF3CT_TGFb1: BioMAP Diversity Plus: KF3CT Assay for Transforming growth factor beta 1 (TGFb1) Biomarker Activity (AID 2283072). The note with it: primary human keratinocytes with fibroblasts; actives raise or lower the signal. A digest of the protocol: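 TGF-b1 ELISA on a 24 h dosed co-culture of human keratinocytes and foreskin fibroblasts; cytotoxicity tracked in parallel cultures by SRB staining.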

Read-out in test [12]: C-C motif chemokine 2 (Homo sapiens) (UniProt P13500)
Briefly: BSK_KF3CT_MCP1: BioMAP Diversity Plus: KF3CT Assay for Monocyte Chemoattractant Protein 1 (MCP1/CCL2) Biomarker Activity (AID 2283073). The note with it: primary human keratinocytes with fibroblasts; actives raise or lower the signal. The essentials:
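Biomarker MCP-1 is measured by ELISA in primary human keratinocytes co-cultured with foreskin fibroblasts, 24 h after chemical treatment; DMSO serves as the negative control and activity baseline.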

Read-out in test [13]: Matrix Metallopeptidase 9 (MMP9), MMP9 (gene 4318)
Briefly: BSK_KF3CT_MMP9: BioMAP Diversity Plus: KF3CT Assay for Matrix Metallopeptidase 9 (MMP9) Biomarker Activity (AID 2283074).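 For AC50: MMP9 protein level quantified by ELISA in the co-culture.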 The note with it: primary human keratinocytes with fibroblasts; actives raise or lower the signal. A digest of the protocol: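 MMP-9 quantified by ELISA after 24 h chemical treatment of primary human skin keratinocyte/fibroblast co-cultures; gain or loss fitted against DMSO, with parallel SRB staining (0.1% SRB, 560 nm) for overt cytotoxicity.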

Read-out in a further test: CD40, CD40 (gene 958)
Briefly: BSK_LPS_CD40: BioMAP Diversity Plus: LPS Assay for CD40 Biomarker Activity (AID 2283076). The note with it: primary human HUVEC with PBMC; actives raise or lower the signal. The essentials:
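Using a multiplexed primary human co-culture (umbilical vein endothelium plus PBMC), CD40 was read by ELISA 24 h after dosing, with cytotoxicity tracked by sulforhodamine B staining of parallel cultures and activity fitted bidirectionally versus DMSO.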

Read-out in test [14]: E-selectin (Homo sapiens) (UniProt P16581)
The test is described as follows: BSK_LPS_Eselectin: BioMAP Diversity Plus: LPS Assay for Eselectin Biomarker Activity (AID 2283077). Conditions: primary human HUVEC with PBMC; actives raise or lower the signal. The essentials: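 Dose chemical onto LPS-driven HUVEC/PBMC co-culture; after 24 h, run ELISA for E-selectin; fit up- and down-going responses relative to DMSO control.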

Read-out in test [15]: Interleukin-8 (IL8), CXCL8 (gene 3576)
The test is described as follows: BSK_LPS_IL8: BioMAP Diversity Plus: LPS Assay for Interleukin-8 (IL8) Biomarker Activity (AID 2283078). The note with it: primary human HUVEC with PBMC; actives raise or lower the signal. The essentials:
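In this LPS system, chemical-treated human umbilical vein endothelium/PBMC co-cultures were harvested at 24 h for IL-8 ELISA.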

Test [16] can be described thus: BSK_LPS_SRB: Viability Assessment in the BioMAP Diversity Plus: LPS Assay (AID 2283079).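 Note: total protein by sulforhodamine B absorbance as a cytotoxicity measure; measured one day after compound addition; fitted in both directions against DMSO so loss or gain of signal counts.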 The note with it: primary human HUVEC with PBMC. A digest of the protocol:
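Cytotoxicity endpoint in human endothelial–PBMC co-culture: 24 h exposure, then SRB (0.1%) staining, 560 nm read.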

Read-out in test [17]: Interleukin-1 alpha (IL1a), IL1A (gene 3552)
The test is described as follows: BSK_LPS_IL1a: BioMAP Diversity Plus: LPS Assay for Interleukin-1 alpha (IL1a) Biomarker Activity (AID 2283080). Conditions: primary human HUVEC with PBMC; actives raise or lower the signal. A digest of the protocol:
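Primary human HUVEC and PBMC co-culture stimulated with LPS is dosed and harvested at 24 h. Both increases and decreases in ELISA-measured IL-1a are scored relative to DMSO.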

Read-out in test [18]: Monocyte Chemoattractant Protein-1 (MCP1), CCL2 (gene 6347)
The test is described as follows: BSK_LPS_MCP1: BioMAP Diversity Plus: LPS Assay for Monocyte Chemoattractant Protein-1 (MCP1) Biomarker Activity (AID 2283081).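 For AC50: secreted MCP-1 protein quantified by ELISA in culture supernatant.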 The note with it: primary human HUVEC with PBMC; actives raise or lower the signal. The essentials: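 Values derive from bidirectional fitting against DMSO of ELISA-measured MCP-1 in a human primary endothelial and mononuclear cell co-culture, 24 h after chemical addition under LPS activation.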

Read-out in test [19]: urokinase plasminogen activator (uPA), PLAU (gene 5328)
The test is described as follows: BSK_KF3CT_uPA: BioMAP Diversity Plus: KF3CT Assay for urokinase plasminogen activator (uPA) Biomarker Activity (AID 2283075). Conditions: primary human keratinocytes with fibroblasts; actives raise or lower the signal. A digest of the protocol: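 ELISA read-out of uPA 24 h after dosing human skin keratinocytes co-cultured with foreskin fibroblasts. Signal change fitted both ways relative to DMSO; sulforhodamine B on parallel cultures marks overt cytotoxicity.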

Structures are written as SMILES. Active and inactive are the calls of the source. Rule for the calls: active = hit-call score of the fitted dose curve at least 0.9, where 1 is the maximum; inactive = score below 0.9.

One may read the AC50 as the concentration giving half of the maximal activity seen.

E-selectin (Homo sapiens), sequence (P16581 whole entry, looked up): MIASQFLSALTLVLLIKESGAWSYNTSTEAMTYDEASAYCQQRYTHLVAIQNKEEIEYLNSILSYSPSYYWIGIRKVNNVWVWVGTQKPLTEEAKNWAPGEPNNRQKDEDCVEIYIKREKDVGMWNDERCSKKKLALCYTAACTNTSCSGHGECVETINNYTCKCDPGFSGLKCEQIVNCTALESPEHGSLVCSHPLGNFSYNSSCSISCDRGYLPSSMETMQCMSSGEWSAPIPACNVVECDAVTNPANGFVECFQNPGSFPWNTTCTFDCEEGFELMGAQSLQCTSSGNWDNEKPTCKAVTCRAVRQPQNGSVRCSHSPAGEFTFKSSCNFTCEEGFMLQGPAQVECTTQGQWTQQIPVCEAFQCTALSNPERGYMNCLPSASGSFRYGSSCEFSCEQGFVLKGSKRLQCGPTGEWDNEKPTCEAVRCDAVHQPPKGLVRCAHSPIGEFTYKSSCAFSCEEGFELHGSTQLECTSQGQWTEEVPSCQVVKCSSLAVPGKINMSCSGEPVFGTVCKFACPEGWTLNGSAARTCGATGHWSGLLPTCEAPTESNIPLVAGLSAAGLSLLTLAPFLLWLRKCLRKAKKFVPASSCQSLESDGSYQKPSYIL

For the molecule `COCCOCCOCCOC`, the result in test [1], in test [2], in test [3], in [4], in [5] and in [6] was inactive. Also, the result in test [7], in [8], in test [9], in [10], in test [11] and in test [12] was inactive. In addition, the outcome in test [13] is “inactive”; in the test with CD40, CD40 (gene 958), “inactive”; in test [14] it was “inactive”; in [15], “inactive”; in [16], “inactive”; in [17], “inactive”. For the same molecule, the result in [18] was inactive.
Turning to `O=c1n(CC2CO2)c(=O)n(CC2CO2)c(=O)n1CC1CO1` (stereo not drawn), the result in [1], in test [6], in test [7], in test [8], in [9] and in test [10] was inactive. Besides, the result in test [11], in test [12] and in test [17] was inactive. Further, the concentration at half-maximal activity (AC50) in [2] was 15.5 µM (active); in test [4], 11.6 µM (active); in test [5], 22 µM (active); in test [13], 20 µM (active); with CD40, CD40 (gene 958) it was 16.3 µM (active); in test [14], 20 µM (active). Moreover, the AC50 was 10.8 µM (active) in test [15], 12.2 µM (active) in [16] and 19.5 µM (active) in [18].
With `CCOCCO`, the result in [1], in test [2], in test [3], in test [5], in test [6] and in test [7] was inactive. In addition, the outcome in [8], in test [9], in test [10], in test [11], in test [12] and in test [13] was inactive. In addition, the outcome was “inactive” with CD40, CD40 (gene 958); “inactive” in test [14]; “inactive” in test [15]; “inactive” in test [16]; “inactive” in test [17]; “inactive” in test [18].
As for `O=C1CCCCCN1`, the result in test [1], in [2], in [3], in test [4], in test [5] and in test [6] was inactive. For the same molecule, the result in test [7], in test [8], in test [9], in [10], in test [11] and in [12] was inactive. Also, the outcome in test [13] was “inactive”; with CD40, CD40 (gene 958), “inactive”; in [14], “inactive”; in test [15] it was “inactive”; in test [16], “inactive”; in test [17], “inactive”. Further, the outcome in test [18] was inactive.
For the molecule `CC(C)CC(C)(O)C#CC(C)(O)CC(C)C` (stereo not drawn), the outcome in test [1], in test [2], in test [3], in test [4], in test [5] and in test [6] was inactive. Also, the result in test [7], in [8], in test [9], in [10], in [11] and in test [13] was inactive. In addition, the outcome was “inactive” in [19]; “inactive” with CD40, CD40 (gene 958); “inactive” in [14]; “inactive” in test [15]; “inactive” in test [16]; “inactive” in test [17]. In addition, the outcome in test [18] was inactive.

The values above are taken from PubChem BioAssay (EPA / NIEHS).
